# Source: publication PMC7862700, “An all-to-all approach to the identification of sequence-specific readers for epigenetic DNA modifications on cytosine”
# What was measured:
# Experiment in all cases: DAPPL (digital affinity profiling via proximity ligation, sequencing); 10 mM Tris-HCl pH 7.5, 50 mM NaCl, 1 mM DTT, 4% glycerol, room temperature, 30 min; GST-TFs on glutathione beads, 16-mer random dsDNA library, 0.1% formaldehyde crosslink after washing; high values mean tight binding
# Conditions in all cases: protein: recombinant; tags: N-terminal GST; dsDNA, one strand shown
# FLI1 = target: T1, FLI1 (Homo sapiens, UniProt Q01543 1-452)
# T1 sequence: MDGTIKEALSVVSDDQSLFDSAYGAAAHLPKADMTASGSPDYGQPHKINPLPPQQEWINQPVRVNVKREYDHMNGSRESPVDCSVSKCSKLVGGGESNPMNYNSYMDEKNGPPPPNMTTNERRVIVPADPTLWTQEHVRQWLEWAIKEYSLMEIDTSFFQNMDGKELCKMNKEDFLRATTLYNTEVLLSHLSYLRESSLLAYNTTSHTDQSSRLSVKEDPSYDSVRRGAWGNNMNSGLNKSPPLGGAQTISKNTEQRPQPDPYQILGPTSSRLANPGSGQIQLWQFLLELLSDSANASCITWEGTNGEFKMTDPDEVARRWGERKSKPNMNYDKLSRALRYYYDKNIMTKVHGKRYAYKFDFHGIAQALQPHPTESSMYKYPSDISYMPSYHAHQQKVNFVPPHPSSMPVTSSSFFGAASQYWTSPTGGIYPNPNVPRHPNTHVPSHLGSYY
# Procedure, shortened: (§1)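 Human transcription factors fused to GST were expressed in yeast, captured on glutathione beads, given DNA barcodes and pooled with a GST-only negative control. Pools were incubated with 200 nmole of a 16-mer random double-stranded DNA library in Tris/NaCl/DTT/glycerol buffer at room temperature for 30 min. They were then washed, crosslinked with 0.1% formaldehyde, proximity-ligated (BsaI/T4 ligase, 1 h, 37 °C), PCR-amplified and sequenced on an Illumina NextSeq500. Binding signal is each 6-mer's read frequency for a factor divided by its frequency for the GST control.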
# ELK1 = target: T2, ELK1 (Homo sapiens, UniProt P19419 1-428)
# T2 sequence: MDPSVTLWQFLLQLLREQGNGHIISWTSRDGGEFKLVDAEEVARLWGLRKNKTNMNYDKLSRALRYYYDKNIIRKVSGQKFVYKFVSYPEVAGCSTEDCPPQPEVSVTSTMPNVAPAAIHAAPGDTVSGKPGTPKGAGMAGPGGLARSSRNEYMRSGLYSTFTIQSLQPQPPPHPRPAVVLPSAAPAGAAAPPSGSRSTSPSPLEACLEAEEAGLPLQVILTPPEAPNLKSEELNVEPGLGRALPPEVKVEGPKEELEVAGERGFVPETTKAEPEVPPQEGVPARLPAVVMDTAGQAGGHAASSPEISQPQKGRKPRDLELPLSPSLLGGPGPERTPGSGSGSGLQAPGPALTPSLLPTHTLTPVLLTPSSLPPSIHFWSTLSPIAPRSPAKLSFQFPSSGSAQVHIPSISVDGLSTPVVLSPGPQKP
# Procedure, shortened: as §1
# GABPA = target: T3, GABPA (Homo sapiens, UniProt Q06546 1-454)
# T3 sequence: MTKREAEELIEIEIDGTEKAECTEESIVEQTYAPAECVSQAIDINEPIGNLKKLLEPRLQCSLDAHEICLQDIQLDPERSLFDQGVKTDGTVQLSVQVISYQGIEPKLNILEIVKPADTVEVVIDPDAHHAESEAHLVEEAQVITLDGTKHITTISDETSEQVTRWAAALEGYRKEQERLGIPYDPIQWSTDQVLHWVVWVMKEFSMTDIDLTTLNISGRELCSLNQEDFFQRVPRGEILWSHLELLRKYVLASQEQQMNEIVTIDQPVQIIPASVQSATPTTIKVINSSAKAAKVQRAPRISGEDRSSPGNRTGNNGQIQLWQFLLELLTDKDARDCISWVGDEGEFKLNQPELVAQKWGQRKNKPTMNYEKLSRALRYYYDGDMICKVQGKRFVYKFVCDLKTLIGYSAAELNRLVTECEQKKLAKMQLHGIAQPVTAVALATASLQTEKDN
# Procedure, shortened: as §1
# ERG = target: T4, ERG (Homo sapiens, UniProt P11308 1-479)
# T4 sequence: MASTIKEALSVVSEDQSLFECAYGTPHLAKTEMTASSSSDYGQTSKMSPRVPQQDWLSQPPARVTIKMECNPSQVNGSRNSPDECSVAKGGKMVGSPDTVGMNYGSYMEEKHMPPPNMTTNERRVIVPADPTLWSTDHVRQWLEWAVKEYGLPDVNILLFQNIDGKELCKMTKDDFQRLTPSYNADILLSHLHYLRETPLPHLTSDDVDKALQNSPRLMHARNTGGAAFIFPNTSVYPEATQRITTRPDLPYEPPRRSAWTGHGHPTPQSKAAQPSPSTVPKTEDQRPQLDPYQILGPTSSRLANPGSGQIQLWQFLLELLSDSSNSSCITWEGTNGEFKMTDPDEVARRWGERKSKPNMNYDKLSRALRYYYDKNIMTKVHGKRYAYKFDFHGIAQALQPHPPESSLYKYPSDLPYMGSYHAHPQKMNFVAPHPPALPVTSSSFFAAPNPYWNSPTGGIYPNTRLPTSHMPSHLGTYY
# Procedure, shortened: as §1
# ELF1 = ELF1 (Homo sapiens, UniProt P32519 1-619)
# Procedure, shortened: as §1
# EHF = target: T5, EHF (Homo sapiens, UniProt Q9NZC4 1-300)
# T5 sequence: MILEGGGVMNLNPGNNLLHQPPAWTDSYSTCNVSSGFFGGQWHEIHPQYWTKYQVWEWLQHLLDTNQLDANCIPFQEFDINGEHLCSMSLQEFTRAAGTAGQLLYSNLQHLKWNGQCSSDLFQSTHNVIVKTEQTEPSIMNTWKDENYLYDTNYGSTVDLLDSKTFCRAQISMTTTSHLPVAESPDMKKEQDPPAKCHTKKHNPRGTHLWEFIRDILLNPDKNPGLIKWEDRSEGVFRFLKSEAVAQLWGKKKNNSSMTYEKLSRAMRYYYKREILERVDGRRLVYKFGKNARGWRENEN
# Procedure, shortened: as §1
# SPIB = SPIB (Homo sapiens, UniProt Q01892 1-262)
# Procedure, shortened: as §1
# SPIC = target: T6, SPIC (Homo sapiens, UniProt Q8N5J4 1-248)
# T6 sequence: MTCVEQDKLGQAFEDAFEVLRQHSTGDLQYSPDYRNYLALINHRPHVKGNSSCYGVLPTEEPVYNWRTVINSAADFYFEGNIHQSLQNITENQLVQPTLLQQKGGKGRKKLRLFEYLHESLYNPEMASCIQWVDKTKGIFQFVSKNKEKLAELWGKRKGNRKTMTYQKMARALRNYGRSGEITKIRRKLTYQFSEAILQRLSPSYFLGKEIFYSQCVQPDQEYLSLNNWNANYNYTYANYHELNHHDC
# Procedure, shortened: as §1
# ELF4 = ELF4 (Homo sapiens, UniProt Q99607 1-663)
# Procedure, shortened: as §1
# ELF4, sequence (Q99607 whole entry): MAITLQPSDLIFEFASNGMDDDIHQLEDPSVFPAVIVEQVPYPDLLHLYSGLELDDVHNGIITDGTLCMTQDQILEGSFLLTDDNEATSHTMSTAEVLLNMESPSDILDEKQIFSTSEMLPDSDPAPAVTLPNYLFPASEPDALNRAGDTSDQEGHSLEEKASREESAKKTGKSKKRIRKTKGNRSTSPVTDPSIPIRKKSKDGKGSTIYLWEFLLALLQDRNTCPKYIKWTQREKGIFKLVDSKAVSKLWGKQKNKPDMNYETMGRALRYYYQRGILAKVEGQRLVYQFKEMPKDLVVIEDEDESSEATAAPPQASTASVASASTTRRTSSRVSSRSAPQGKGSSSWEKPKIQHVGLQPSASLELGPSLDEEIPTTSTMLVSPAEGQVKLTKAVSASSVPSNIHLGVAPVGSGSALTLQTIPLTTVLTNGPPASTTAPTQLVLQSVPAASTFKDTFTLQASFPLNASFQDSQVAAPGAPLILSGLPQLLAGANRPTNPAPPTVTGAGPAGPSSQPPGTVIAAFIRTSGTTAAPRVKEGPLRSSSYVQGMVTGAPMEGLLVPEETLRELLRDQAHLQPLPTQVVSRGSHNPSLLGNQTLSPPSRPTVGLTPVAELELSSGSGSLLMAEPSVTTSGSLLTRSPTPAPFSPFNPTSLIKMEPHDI
# ELF1, sequence (P32519 whole entry): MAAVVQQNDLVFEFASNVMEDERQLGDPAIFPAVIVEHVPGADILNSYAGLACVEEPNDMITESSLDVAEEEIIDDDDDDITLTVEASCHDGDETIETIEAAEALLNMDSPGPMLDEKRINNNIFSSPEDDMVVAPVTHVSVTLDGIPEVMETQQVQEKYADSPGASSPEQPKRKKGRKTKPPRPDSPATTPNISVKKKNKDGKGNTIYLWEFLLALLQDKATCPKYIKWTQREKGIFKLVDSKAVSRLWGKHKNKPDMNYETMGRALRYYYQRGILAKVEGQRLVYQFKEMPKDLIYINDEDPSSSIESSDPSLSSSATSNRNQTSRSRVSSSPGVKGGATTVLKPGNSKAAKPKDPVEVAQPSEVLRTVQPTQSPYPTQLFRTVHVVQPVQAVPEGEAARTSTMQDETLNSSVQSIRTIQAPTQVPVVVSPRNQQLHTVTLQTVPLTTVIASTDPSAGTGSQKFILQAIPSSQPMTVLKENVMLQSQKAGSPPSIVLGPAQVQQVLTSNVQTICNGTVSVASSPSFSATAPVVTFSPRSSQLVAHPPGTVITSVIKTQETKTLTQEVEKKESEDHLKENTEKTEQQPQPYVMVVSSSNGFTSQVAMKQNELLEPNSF
# SPIB, sequence (Q01892 whole entry): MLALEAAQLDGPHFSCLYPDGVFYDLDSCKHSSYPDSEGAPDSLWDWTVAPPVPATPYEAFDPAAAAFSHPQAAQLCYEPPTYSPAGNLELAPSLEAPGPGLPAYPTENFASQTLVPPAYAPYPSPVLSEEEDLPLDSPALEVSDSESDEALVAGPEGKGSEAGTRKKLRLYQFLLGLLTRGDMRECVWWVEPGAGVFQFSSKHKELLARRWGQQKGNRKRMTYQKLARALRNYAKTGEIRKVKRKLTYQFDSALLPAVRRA
sequence,measurement,setting,value
ACAGCC,binding signal,FLI1,"1 fold enrichment (6-mer frequency, TF over GST control)"
same,binding signal,ELK1,"1.1 fold enrichment (6-mer frequency, TF over GST control)"
same,binding signal,GABPA,"1.07 fold enrichment (6-mer frequency, TF over GST control)"
same,binding signal,ERG,"1.02 fold enrichment (6-mer frequency, TF over GST control)"
same,binding signal,ELF1,"1.11 fold enrichment (6-mer frequency, TF over GST control)"
same,binding signal,EHF,"1.11 fold enrichment (6-mer frequency, TF over GST control)"
same,binding signal,SPIB,"1.03 fold enrichment (6-mer frequency, TF over GST control)"
same,binding signal,SPIC,"1.08 fold enrichment (6-mer frequency, TF over GST control)"
same,binding signal,ELF4,"1.11 fold enrichment (6-mer frequency, TF over GST control)"
